An excerpt weighted towards active compounds, which were near 0.9% of everything screened.
SRC3 TRFRET art – counter-screen for PPARgamma SRC-3 recruitment agonists: TR-FRET artefact | PPARgamma/SRC-3 format; stronger effect = higher value | TR-FRET ratio at 8 µM | 99,000 tested, 0.39% active | AID 1048
PPARg SRC-3 ag – agonists of human PPARgamma SRC-3 coactivator recruitment; P37231; biochemical PPARgamma/SRC-3 coactivator recruitment assay; AID 731; 200,000 tested, 0.26% active; activation, % at 8 µM; in the data active means activation above about 23%
Target sequence (P37231 whole entry, looked up): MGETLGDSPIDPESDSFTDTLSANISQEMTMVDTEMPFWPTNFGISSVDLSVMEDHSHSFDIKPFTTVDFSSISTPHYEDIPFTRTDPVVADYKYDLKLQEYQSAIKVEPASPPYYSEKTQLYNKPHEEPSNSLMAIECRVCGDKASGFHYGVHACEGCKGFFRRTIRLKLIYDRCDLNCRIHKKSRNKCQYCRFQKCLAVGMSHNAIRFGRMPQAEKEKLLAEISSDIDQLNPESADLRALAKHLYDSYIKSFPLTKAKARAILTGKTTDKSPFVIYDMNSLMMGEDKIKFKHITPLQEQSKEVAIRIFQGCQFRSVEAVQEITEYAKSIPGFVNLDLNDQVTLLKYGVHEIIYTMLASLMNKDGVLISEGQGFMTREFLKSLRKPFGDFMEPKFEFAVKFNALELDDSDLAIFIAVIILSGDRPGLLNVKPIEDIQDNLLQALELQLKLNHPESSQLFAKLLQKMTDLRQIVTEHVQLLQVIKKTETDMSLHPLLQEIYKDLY
PPARg SRC-1 ag – agonists of human PPARgamma SRC-1 coactivator recruitment; PPARgamma-SRC-1 coactivator recruitment biochemical assay; AID 631; activation, % at 8 µM; 200,000 tested, 0.41% active; in the data active means activation above about 19%
SRC1 TRFRET art – counter-screen for PPARgamma SRC-1 recruitment agonists: TR-FRET artefact | TR-FRET detection artefact counter-screen, emission ratio; stronger effect = higher value | TR-FRET ratio at 8 µM | 99,000 tested, 0.34% active | AID 1051; in the data active means TR-FRET ratio above about 2300
PPARg SRC2 recr – promotes SRC-2 coactivator recruitment by human PPARgamma. 200,000 tested, 0.34% active. activation, % at 8 µM. P37231. AID 1032. PPARgamma LBD-SRC-2 recruitment, biochemical; in the data active means activation above about 22%
SRC2 TRFRET art – flags TR-FRET format artefacts in PPARgamma SRC-2 recruitment agonist screen. TR-FRET artefact counter-screen; stronger effect = higher value. TR-FRET ratio at 8 µM. 200,000 tested, 0.4% active
Large screens that a line does not name were inactive. Unless noted, no stated cut-off is given here; in the data, active means TR-FRET ratio above about 2000; inactive means the rest.

CC(C)c1csc(CN2CCN(Cc3ccc(F)cc3)C(CCO)C2)n1 (stereo not drawn)	none
COc1ccc([N+](=O)[O-])cc1-n1cnnn1	none
COc1ccc(/C=c2\s/c(=C(/C#N)C(=O)NCc3ccco3)n(-c3ccccc3)c2=O)cc1	none
COc1cnn(-c2ccccc2)c(=O)c1SCc1ccc(Cl)c(Cl)c1	none (no result: SRC3 TRFRET art, SRC1 TRFRET art)
CN(CP(=O)(O)CN(C)S(C)(=O)=O)S(C)(=O)=O	PPARg SRC-1 ag 21 (no result: SRC3 TRFRET art, SRC1 TRFRET art)
COc1ccc(-c2nc(N3CCCCCC3)sc2C(=O)c2ccccc2)cc1	SRC2 TRFRET art 2098 (no result: SRC3 TRFRET art, SRC1 TRFRET art)
CCN(C(=O)c1cccs1)c1nc(-c2ccc(OC)cc2)cs1	SRC3 TRFRET art 2437
O=C(N=Nc1c(O)n(Cc2ccccc2)c2ccccc12)c1ccc(O)cc1	none
CC(=O)Nc1ccc(N/C=C/C(=O)c2ccco2)cc1	none (no result: SRC3 TRFRET art, SRC1 TRFRET art)
Cc1cnn2c(C3CC3)ccnc12	none
CCN1CCN(c2ccc(NC(=O)CCc3c(C)nc4c(-c5ccc(F)cc5)c(C)nn4c3C)cc2)CC1	none
CCOC(=O)CSC(=S)NC(=O)c1ccc(OC)cc1	SRC1 TRFRET art 2487, SRC2 TRFRET art 1985
C/C(=N\NC(=O)c1ccccc1NC(=O)c1ccc(Cl)cc1)c1ccncc1	none
O=C(CSc1nc2cccnc2n1Cc1ccccc1)NCc1ccco1	PPARg SRC-1 ag 34.3 (no result: SRC3 TRFRET art, SRC1 TRFRET art)
CCOC(=O)CSc1c(-c2ccc(Cl)cc2)[nH]c2ccccc12	SRC3 TRFRET art 2441
CN(C)c1ccc(/C=C2\C(=O)N(c3ccc([N+](=O)[O-])cc3)N=C2N2CCOCC2)cc1	none (no result: SRC3 TRFRET art, SRC1 TRFRET art)
NC1=CC(=O)c2cccc3cccc1c23	PPARg SRC-3 ag 26.2 (no result: SRC3 TRFRET art, SRC1 TRFRET art)
COc1ccc(OC)c(-c2csc(NC(=O)c3ccc4c(c3)OCO4)n2)c1	SRC3 TRFRET art 2559
CC(=O)CC(=O)Nc1ccccc1NC(C)=O	none (no result: SRC3 TRFRET art, SRC1 TRFRET art)
COc1ccc(CCN2C(=O)CC(C(N)=O)SC2=Nc2ccc(F)cc2)cc1OC (stereo not drawn)	none
COc1ccc(N2CSC3=C(C#N)C(c4cccs4)CC(=O)N3C2)cc1 (stereo not drawn)	PPARg SRC-3 ag 38.9, PPARg SRC-1 ag 30.5, PPARg SRC2 recr 29.4, SRC2 TRFRET art 2277 (no result: SRC3 TRFRET art, SRC1 TRFRET art)
CCOC(=O)Cn1c(=NC(=O)c2sc3ccccc3c2Cl)sc2cc(S(N)(=O)=O)ccc21	SRC3 TRFRET art 5980, PPARg SRC-3 ag active
O=C(CSc1ccc(-c2nc3ccccc3[nH]2)cn1)Nc1ccc(S(=O)(=O)N2CCCC2)cc1	none
N#Cc1ccccc1Sc1ccccc1C(=O)OCC(=O)NC12CC3CC(CC(C3)C1)C2	SRC3 TRFRET art 3416, SRC1 TRFRET art 2330, SRC2 TRFRET art 2682
c1ccc(-c2oc3ncnc(NCCCN4CCOCC4)c3c2-c2ccccc2)cc1	PPARg SRC-1 ag 24.3 (no result: SRC3 TRFRET art, SRC1 TRFRET art)
Cc1n[nH]c(C)c1CCc1nc2c3ccccc3nc(SCC(N)=O)n2n1	none (no result: SRC3 TRFRET art, SRC1 TRFRET art)
Brc1ccc(-c2csc(N/N=C/c3ccco3)n2)cc1	PPARg SRC2 recr 22.0
CCc1ccc(N(C(=O)c2csnn2)C(C(=O)NC(C)(C)C)c2cccnc2)cc1 (stereo not drawn)	PPARg SRC2 recr 22.9, SRC2 TRFRET art 2266
NC(=O)[C@@H]1CCCN1Cc1nc(-c2ccc(C(F)(F)F)cc2)no1	none
CCCCN(CC)CCCNC(=O)CC1Nc2ccccc2NC1=O (stereo not drawn)	PPARg SRC2 recr 22 (no result: SRC3 TRFRET art, SRC1 TRFRET art)
N#CC(c1nc2ccccc2nc1N1CCCC1)S(=O)(=O)c1ccccc1 (stereo not drawn)	none (no result: SRC3 TRFRET art, SRC1 TRFRET art)
NC1=Nc2cccc3cccc1c23	none
OC1(c2ccc(Cl)cc2)CN(c2ccccc2)C2=[N+]1CCS2 (stereo not drawn)	none
Cc1ccc(CS(=O)(=O)CCC(=O)O)cc1	none
O=C(NCCc1nnc2ccc(NCc3ccccc3Cl)nn12)c1ccccc1	none
COc1ccc(-c2noc(-c3ccc(Br)o3)n2)cc1OC	PPARg SRC-3 ag 36 (no result: SRC3 TRFRET art, SRC1 TRFRET art)
O=C(c1cc(-c2cccs2)nc2ccccc12)N1CCN(c2ccccc2)CC1	none
CC(=O)CSc1nc(N)c(C#N)c(-c2cccs2)c1C#N	none (no result: SRC3 TRFRET art, SRC1 TRFRET art)
C=CCSc1nnc(CNC(=O)c2ccccc2C)n1C(C)C	none
COc1ccc(-n2nnnc2SCC(=O)c2cc3ccccc3o2)cc1	SRC2 TRFRET art 2072 (no result: SRC3 TRFRET art, SRC1 TRFRET art)
C=CCNC(=S)Nc1ccc2nsnc2c1	SRC1 TRFRET art 2407
CON(C)S(=O)(=O)c1ccc2c(c1)N(Cc1ccc(C)cc1)C(=O)C1CCCN21 (stereo not drawn)	SRC3 TRFRET art 2052
O=S(=O)(c1ccc(Cl)cc1)N1CCCC1c1nc(-c2ccc(Cl)cc2)no1 (stereo not drawn)	none (no result: SRC3 TRFRET art, SRC1 TRFRET art)
N#CC(C#N)=c1ccc2c(c1)NC1(CCCCC1)N=2	PPARg SRC-3 ag 29, PPARg SRC-1 ag 39, PPARg SRC2 recr 28 (no result: SRC3 TRFRET art, SRC1 TRFRET art)
Cc1cc(C)c(C(=O)CSc2nnc(-c3ccccc3Br)o2)cc1C	PPARg SRC-1 ag 26.9 (no result: SRC3 TRFRET art, SRC1 TRFRET art)
O=C(Nc1ccccc1F)Nc1cc(S(=O)(=O)N2CCOCC2)ccc1N1CCCC1	none
CC1C(Br)C(=O)NC(=O)N1Cc1ccccc1 (stereo not drawn)	PPARg SRC-1 ag 21
CCOC(=O)C1=C(C)NC(SCC(=O)O)=NC1c1ccccc1 (stereo not drawn)	PPARg SRC2 recr 40.4, SRC2 TRFRET art 2481
O=C(c1cc2sccc2n1Cc1ccccc1)N1CCc2ccccc21	SRC2 TRFRET art 2447 (no result: SRC3 TRFRET art, SRC1 TRFRET art)
COc1cccc(NC(=S)NCc2ccc3c(c2)cc(C)n3C)c1	SRC1 TRFRET art 2579
N#Cc1cc(C(=O)c2ccccc2OCC(=O)Nc2ccccc2Cl)cn(C2CCCCC2)c1=O	SRC3 TRFRET art 2092
CCn1cc(CNCc2cn(C)nc2-c2ccc(C3CCCCC3)cc2)cn1	PPARg SRC-1 ag 22
C/C(=N/NC(=O)C1CCCCC1)c1ccc([N+](=O)[O-])cc1	none
N#Cc1ccc(-c2ccccc2)nc1SCC(=O)c1cc2ccccc2oc1=O	PPARg SRC-1 ag 64.3 (no result: SRC3 TRFRET art, SRC1 TRFRET art)
COC(=O)c1nn2c(C(F)(F)F)cc(-c3ccc(Br)o3)nc2c1Br	none (no result: SRC3 TRFRET art, SRC1 TRFRET art)
C=CCN(Cc1nc(-c2ccc(OC)c(OC)c2)oc1C)C1CCS(=O)(=O)C1 (stereo not drawn)	none
CCOc1ccc(N=C2NN=C(c3cc(C)n(CC4CCCO4)c3C)CS2)cc1 (stereo not drawn)	PPARg SRC-1 ag 21.8
CCCCC(CC)Cn1c(N)c(C#N)c2nc3ccccc3nc21 (stereo not drawn)	none (no result: SRC3 TRFRET art, SRC1 TRFRET art)
CCCCOC(=O)N/N=C/C=C/c1ccccc1	SRC1 TRFRET art 2344
O=C(Nc1ccccc1-c1nc2ccccc2s1)c1cccnc1	SRC2 TRFRET art 4568
CN1CCc2c(sc3c2C(=O)NC(c2cccs2)N3)C1 (stereo not drawn)	none (no result: SRC3 TRFRET art, SRC1 TRFRET art)
COc1ccc(N2CC(NC(=O)Nc3ccccc3)CC2=O)cc1 (stereo not drawn)	none
